Compound activity as filed in PubChem.
ALDH1A1 block: blocks purified human ALDH1A1 activity. P00352. Purified ALDH1A1, NADH fluorescence, propionaldehyde substrate. Potency, µM (titrated, usually from 75.3 µM), inactives show top-dose activity, negative = inhibition, most hits filed as inhibitors. 220,000 compounds, 7.3% hits. AID 1030;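 further: potency means the concentration at half of the fitted maximal effect; plate controls were no enzyme wells and a reference inhibitor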
HPGD block: blocks human HPGD enzyme activity; AID 894; purified HPGD, NADH fluorescence kinetic, PGE2 substrate; Potency, µM, without a hit: at the top dose activity change, negative = inhibition, hits mostly inhibitors; 150,000 compounds, 4.3% hits; further: potency means the concentration at half of the fitted maximal effect
Target sequence (P15428 whole entry, looked up): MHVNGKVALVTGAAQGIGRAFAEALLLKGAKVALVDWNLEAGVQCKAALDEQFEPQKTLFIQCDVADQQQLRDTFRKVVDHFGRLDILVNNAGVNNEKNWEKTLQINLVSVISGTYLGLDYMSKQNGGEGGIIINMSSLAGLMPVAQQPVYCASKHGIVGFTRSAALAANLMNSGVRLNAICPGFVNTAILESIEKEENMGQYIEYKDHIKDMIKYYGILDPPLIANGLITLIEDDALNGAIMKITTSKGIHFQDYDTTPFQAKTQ
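NADH formation kinetics: reaction with 30 uM PGE2 and 1 mM NAD+ (final), 20 nM enzyme, Tris-HCl pH 8 with Tween 20, after 15 min compound preincubation at room temperature. Fluorescence change, last versus first of five reads.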
PNC inhibitor: blocks assembly of the perinucleolar compartment; PC3M PTB-GFP, PNC prevalence imaging, 16 h; hits give low values; activity change (PNC), negative = inhibition, % at 10 µM; 140,000 compounds, 3.1% hits; AID 2417;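 active means readout at or below -70, meaning at least 70% loss of cells showing the perinucleolar compartment, a nuclear body marking cancer cells; inconclusive means readout between -30 and a set limit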;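 further: plate controls were DMSO wells for no effect and camptothecin positive control wells for full effect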
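PC3M cells stably expressing PTB-GFP, 750–1000 cells/well, treated 16 h at 37 °C with compound (23 nl of library stock), in duplicate. After paraformaldehyde fixation and Hoechst stain, imaged at 20x; PNC prevalence scored by image analysis.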
Starred values were filed as active, the others as inactive; ? = inconclusive; . = not tested or not shown; ! = not active in a repeat; [ ] = remark or other dose. An excerpt weighted towards active compounds, which were near 11% of everything screened. Unless noted, the call rests on the fitted dose curve; in most records, active means well fitted inhibition curve with a large enough effect (not every such curve was filed as active); inconclusive means small, poorly fitted or top-dose-only effect, or another doubt; inactive means no such curve, though single readings can be large or run the other way. Unless noted, on the % scale 0 is the no-effect control and ±100 the full control effect.

SMILES	ALDH1A1 block	HPGD block	PNC inhibitor
COC(=O)c1sccc1NC(=O)C1C2C=CC(O2)C1C(=O)O (stereo not drawn)	1%	1%	?
CCOc1cc(CNCc2ccncc2)cc(Br)c1OCc1ccccc1F	8%	-14%	?
O=C(COc1cc(Cl)c(Cl)cc1Cl)Nn1cnnc1	6%	-7%	26
Cc1ccc(C)c(N2CCN(C(=O)CSc3ccsc3[N+](=O)[O-])CC2)c1	11µM*	?	-17
COc1ccccc1Nc1ncnc2ccc(C)cc12	12%	-7%	?
CCOC(=O)c1nn(-c2ccc(F)cc2)c2c1CC/C2=C/c1ccccc1	?	?	10
COC(=O)[C@H](COC(C)(C)C)NC(=O)O[C@@H]1C(=O)c2cc(OC)ccc2O[C@H]1c1ccc(OC)c(Br)c1	?	-24%	.
O=[N+]([O-])c1ccc(N2CCCC2)nc1N1CCCC1	1.4µM*	.	.
Cc1c(C(=O)O)cccc1-c1ccc(/C=N/Nc2ccc(Br)cc2)o1	?	?	2
CC(=O)c1cccc(NC(=O)c2ccc(S(=O)(=O)N3CCCCC3)cc2)c1	22µM*	-7%	6
CC(=O)Nc1cccc2c1C(=O)N(c1ccccc1C)C2=O	-10%	.	.
Cn1nnc(NCc2cc(Br)ccc2OCc2cccs2)n1	-10%	-20%	?
N#Cc1cccc(NC(=O)CN2NS(=O)(=O)c3ccccc3C2=O)c1	-11%	16µM*	45
COCCOC(=O)C1=C(C)NC(SCC(=O)NC(C)(C)C)=C(C#N)C1c1ccco1 (stereo not drawn)	6%	16µM*	?
CCOc1ccc2nc(-c3ccccc3)nc(SCC(=O)Nc3ncc(C)s3)c2c1	12%	-23%	47
O=C(NCCc1ccncc1)Nc1ccccc1	14%	-15%	-100*
C/C=C/C1=CC2=CC(=O)C(C)(OC(=O)c3c(C)cc(O)cc3O)C(=O)C2=CO1 (stereo not drawn)	?	-5%	.
COc1ccc(CCNC(=O)c2ccc(CN3CCC(Cc4ccccc4)CC3)cc2)cc1	7%	-6%	19
Cc1cccc(NCCNc2cccc(C)c2)c1	-4%	-5%	8
CCOc1cc(C(=O)Nc2ccncc2)cc(OCC)c1OCC	-4%	.	.
CCC(CC)C(=O)NCc1ccc(OC)cc1	-1%	.	.
COc1ccc(C)cc1-n1nnnc1SCC(=O)c1ccc2c(c1)OCCO2	11µM*	-13%	22
COc1cccc(/C=N/NC(=O)c2ccccc2N(Cc2ccccc2)S(=O)(=O)c2ccccc2)c1OC	?	-23%	57
CCOC(=O)C(Cc1ccc(O)cc1)NC(=O)CNC(=O)C1CCCN1C(=O)OC(C)(C)C (stereo not drawn)	11%	.	.
COc1ccc(-n2c(SCC(=O)Nc3ncc(Cl)cc3Cl)nc3ccccc32)cc1	-1%	.	.
SMILES	ALDH1A1 block	HPGD block	PNC inhibitor
CCN=c1scc(-c2cccs2)n1/N=C/c1cc(OC)ccc1O	?	-18%	10
O=C(NC1CCCCC1)C(c1cccs1)N(C(=O)c1ccco1)c1ccc2c(c1)OCCO2 (stereo not drawn)	?	-9%	-100*
C=CC[C@@H]1C=C[C@@H](O/N=C\c2ccc(C(=O)N3[C@H](c4ccc(C)cc4)[C@@H](C)CC[C@H]3C(=O)OC)cc2)[C@@H](CO)O1	16%[13.5 µM]	.	.
N#Cc1ccc(CN2CC[C@@]3(CCCN(C(=O)c4ccncc4)C3)C2)cc1	-1%	-3%	.
CC12CCC(C(=O)Nc3nc4ccccc4s3)(OC1=O)C2(C)C (stereo not drawn)	1%	.	.
O=[N+]([O-])c1ccc(N2CCN(CCO)CC2)cc1Sc1nc2ccccc2[nH]1	-8%	-14%	33
CC1(C)CC(=O)c2sc(NC(=O)c3ccc4ncsc4c3)nc2C1	3.5µM*	?	-19
Cc1onc(-c2c(F)cccc2Cl)c1C(=O)NCc1ccccn1	-10%	-7%	-21
O=C(CSc1ccccn1)c1ccc(F)cc1	?	25µM*	?
O=C(NC1CCCC1)C1CCCN1C(=O)Nc1ccc(Cl)cc1 (stereo not drawn)	8%	-3%	?
c1ccc(-c2ccn3nnnc3n2)cc1	0%	-18%	-100*
CC(=O)O[C@@]1(C(C)=O)CCC2C3C=C(Cl)C4=CC(=O)CC[C@]4(C)C3CC[C@]21C (stereo partly drawn)	1%	-9%	.
O=C(O)[C@@H]1CCCN1Cc1cc2ccccc2c2ccccc12	-5%[13.5 µM]	-9%	.
O=C(c1cccc(F)c1)N1CCC[C@@]2(CCN(c3ccccc3)C2)C1	1.1µM*	7.9µM*	.
COc1ccc(Cl)cc1N(CC(=O)NC(C(C)C)C(C)C)S(C)(=O)=O	5%	-15%	?
O=C(c1ccccc1)c1ccc2nc[nH]c2c1	?	22µM*	33
O=C(Nc1ccccc1N1CCCCC1)c1ccco1	2%	-3%	27
CN(C)CC/C=C1\c2ccccc2COc2ccccc21	18µM*!	-8%	52
COc1ccc(N2CCN(C(CNC(=O)C(=O)NCc3ccc4c(c3)OCO4)c3ccco3)CC2)cc1 (stereo not drawn)	3%	.	.
Cc1ccc(Cn2nc(C)c(/C=N/NC(=O)c3cccnc3)c2C)cc1	-2%	.	.
